Pf growth 96h: P. falciparum growth inhibition at 96 hour, primary screen for plastid delayed-death inhibitors; Potency, µM (series often up to 28.7 µM), for the others: top-dose activity change, negative = inhibition, hits mostly inhibitors; P. falciparum luciferase reporter growth, 96 h; AID 504834; actives 6.9% (n = 320,000)
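Cell-based qHTS: luciferase-tagged P. falciparum in erythrocytes (2% hematocrit, 0.05% parasitemia final) incubated with compounds for 96 hours, 37 C, 5% CO2; luciferase detection reagent then added and luminescence measured.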
AMA1 RON2 block: inhibitors of Plasmodium falciparum AMA1-RON2 interaction. Potency, µM (doses to about 58.2 µM), for the others: top-dose activity change, negative = inhibition, most hits filed as inhibitors. AlphaScreen AMA1-biotinylated RON2 peptide binding. actives 0.2% (n = 360,000). AID 720542;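 note: 0% = vehicle wells and -100% = peptide control; nearly all actives have a fitted effect of over 45% in size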
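AMA1 (3D7) with his tag at 25 nM final met compounds first, then biotinylated RON2 peptide at 25 nM; detection used donor plus acceptor beads, 10 µg/mL apiece, read by AlphaScreen after 30 min at room temperature.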
Pf growth 48h: P. falciparum growth inhibition at 48 hours (one generation). P. falciparum luciferase growth in erythrocytes, 48 h. Potency, µM (top dose mostly 28.7 µM), without a hit: at the highest dose activity change, negative = inhibition, usual class: inhibitors. actives 5.9% (n = 310,000). AID 504832
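Growth was read as firefly luciferase luminescence after a 48 h, 37 C, 5% CO2 exposure of compounds to reporter-bearing P. falciparum cultures (0.1% parasitemia, 2% hematocrit final) in Albumax-supplemented RPMI 1640.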
HCV inh: blocks hepatitis C virus; Huh7.5.1 HCVcc-Cre infection, luciferase reporter, 44 h; Potency, µM (highest dose often 41.8 µM), for inactives: at the highest dose activity change, negative = inhibition, usual class: inhibitors; actives 3.4% (n = 340,000); AID 651820
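Luciferase read-out (15 sec integration) after a 15 min room-temperature substrate step quantifies HCVcc-Cre infection. Cells, 1,000 per well, had compound added 4 h post-plating, then virus at ~0.5 moi, and were cultured 44 h.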
Numbers without * were called inactive; ? = inconclusive; · = not tested or not shown. An excerpt weighted towards active compounds, which were near 11% of everything screened. Calls come from the whole dose curve; as a rule, active = well fitted curve in the direction sought with a large enough effect; inconclusive = small, poorly fitted or top-dose-only effect, or another doubt; inactive = no such curve, though single readings can be large; an effect the other way counts as inactive or inconclusive. Unless noted, % is set by controls: 0 for no effect and ±100 for the full control effect; potency is the fitted concentration of half-maximal effect.

SMILES	Pf growth 96h	AMA1 RON2 block	Pf growth 48h	HCV inh
Cc1ccc(Oc2ccc(NC(=O)C3=CC=CN4CCS(=O)(=O)N=C34)cc2)cc1	?	-3%	-18%	-2%
CCC(C)C(=O)Nc1ccc(S(=O)(=O)N2CCCC2)cc1 (stereo unspecified)	-8%	0%	28%	6%
O=C1NC(c2cc3ccccc3nc2Cl)Nc2ccccc21 (stereo unspecified)	1.9µM*	-6%	2.9µM*	10%
O=C(COc1ccccc1)Nc1cccc(-c2nn[nH]n2)c1	-3%	-5%	-5%	20%
CC(=O)N1CCN(c2ccc(Nc3ncnc4c3oc3ccccc34)cc2)CC1	?	-20%	-21%	?
CCN(CC)CCCN(C(=O)c1cccs1)c1nc(-c2ccc(OC)cc2)cs1	-28%	-26%	13µM*	11µM*
CN(C)C(=O)CSc1nc(-c2ccccc2)nc2c1CCCC2	9.3µM*	-7%	?	?
CC12COC3(P(=O)(c4ccccc4)c4ccccc4)CC1CCC23CP(=O)(c1ccccc1)c1ccccc1 (stereo unspecified)	0.93µM*	-18%	1.2µM*	15%
O=C(CCN1C(=O)c2ccccc2C1=O)Nc1ccc(-c2nc3ccccc3s2)cc1	1.3µM*	35%	40%	4%
COC(=O)/C=c1/s/c(=C(\C#N)C(=O)NCc2ccco2)n(-c2ccccc2)c1=O	6.6µM*	13%	-11%	2%
COc1ccc2c(C)cc(SCC(=O)NC3CCCC3)nc2c1	·	32%	·	-15%
O=C(O/N=C(\c1ccccc1)c1ccccn1)c1cccc2ccccc12	9.3µM*	36%	16%	-11%
Cc1nc(N/N=C/c2cccc([N+](=O)[O-])c2)cc(N2CCCCC2)n1	·	17%	·	·
CCCCC1=CC2=CC(=O)C(C)(OC(=O)CC)C(=O)C2=CN1Cc1ccccc1 (stereo unspecified)	?	-12%	?	-7%
CN(Cc1ccccc1)c1nc2c(c(=O)[nH]c(=O)n2C)n1Cc1ccccc1	-14%	-1%	?	-11%
CC(c1ccccc1)C(Cc1nc2ccccc2[nH]1)c1nc2ccccc2[nH]1 (stereo unspecified)	-17%	·	7.4µM*	·
COc1cc(C=O)cc(OC)c1OS(=O)(=O)c1ccc(NC(C)=O)cc1	4.1µM*	-2%	28%	-23%
COc1ccccc1NC(=O)CN1CCC(n2nnc3cc(F)ccc32)CC1	?	-3%	?	?
COc1cccc(/C=N/NC(=O)c2cc(-c3cccn3C)n[nH]2)c1	12µM*	-23%	?	-11%
COc1ccc(N(CC(=O)NCCC2=CCCCC2)S(C)(=O)=O)cc1	·	-12%	-5%	11%
CC(C)(C)OC(=O)N1CCC(C(=O)N2CCOCC2)CC1	5%	23%	42%	1%
CCOC(=O)C1CCN(c2nc3ccccc3nc2C(C#N)C(=O)NCCc2ccccc2)CC1 (stereo unspecified)	9.3µM*	·	56%	·
CCOC(=O)c1cc(-c2ccccc2)sc1NC(=S)Nc1cc(C)ccn1	13µM*	1%	?	12%
CCOC(=O)c1cc(-c2ccccc2)sc1NC(=O)c1cc(OC)c(OC)c(OC)c1	?	5%	20%	?
Cc1nc2ccccn2c1-c1csc(NCc2ccco2)n1	·	-17%	-14%	?
SMILES	Pf growth 96h	AMA1 RON2 block	Pf growth 48h	HCV inh
CC(=O)NC(c1ccccc1)c1c(O)ccc2ccccc12 (stereo unspecified)	-13%	-7%	7%	18%
COc1ccc(N=C2NN=C(c3ccc4c(c3)OCCO4)CS2)cc1	-84%	-26%	·	?
CNC(=S)N/N=C/c1ccc(OCC(=O)Nc2c(C)cc(C)cc2C)c(OC)c1	?	39%	13µM*	-13%
Cc1nnc(N/N=C/c2ccc([N+](=O)[O-])cc2)n1N	31%	19%	90%	-3%
CCc1cccc(CC)c1NC(=O)COC(=O)c1cccc(-c2ccc(OC(C)=O)cc2)c1	?	5%	-29%	3%
COc1cc(-c2nnc(SCC(=O)c3ccc(C)cc3)o2)cc(OC)c1OC	?	-5%	1%	?
CC(C)CC(NC(=O)C(NC(=O)OC(C)(C)C)C(C)C)C(=O)NC(CCC(=O)OCc1ccccc1)C(N)=O (stereo unspecified)	?	-14%	1.9µM*	3%
COc1ccc(Br)cc1-c1noc(-c2ccccc2)n1	·	4%	37%	-16%
CC1=C([N+](=O)[O-])C(c2cccc(Br)c2)C2=C(N1)c1ccccc1C2=O (stereo unspecified)	·	-5%	4.7µM*	?
N[C@@H](CSCCCO)C(=O)O	0%	·	-1%	·
Cc1cc(C)n2nc(C)c(-c3ccc(Cl)cc3)c2n1	7%	50%	-6%	11µM*
Cc1ccc(CN(C)C(=O)C2CCN(C(=O)Nc3ccccc3)CC2)o1	-6%	-5%	-17%	-5%
COC(=O)c1cnc(SCC(=O)c2ccccc2)n1C	346%	-11%	154%	-9%
O=C(C[C@H]1C[C@@H]2c3cc(NS(=O)(=O)c4ccccc4)ccc3O[C@@H]2[C@H](CO)O1)N1CCOCC1	·	1%	·	·
Cc1c(CCC(=O)NCCCn2ccnc2)c(=O)oc2c(C)c3occ(C(C)(C)C)c3cc12	9.3µM*	24%	?	?
CCOC(=O)N1CCN(Cc2nc3cc(NC(=O)c4ccco4)ccc3n2CC)CC1	-19%	3%	-2%	?
CCOC(=O)c1c(CC(C)C)csc1NC(=O)COC(=O)c1ccc(O)cc1	9.3µM*	2%	?	?
COc1ccc(-n2nc(C(=O)Nc3ccc4c(c3)OCO4)c3ccccc3c2=O)cc1	3%	-7%	10µM*	?
Cc1ccc(S(=O)(=O)CC(C)(O)C(=O)Nc2cccc(C(F)(F)F)c2)cc1 (stereo unspecified)	9%	4%	-11%	2%
CCC(=O)Nc1c2c(nc3c1CCC3)CCCC2	2.1µM*	4%	6%	8%
CN1CCN(c2cc3c(cc2F)c(=O)c(C(=O)O)cn3-c2ccc(F)cc2)CC1	6.7µM*	·	?	·
CSc1nc(C2CC2)cc(-c2cccs2)c1C#N	?	-11%	9%	11µM*
COC(=O)C1=C(C(=O)OC)[C@@H]2N(C)c3ccc(OC)cc3[C@@]23C[C@@H](C(=O)OC)N(S(=O)(=O)c2ccc(OC)cc2)C3=N1	?	-28%	9.3µM*	?
CCCC[C@H](CN[C@@H](CNC)[C@H](C)CC)NCCC12CCC(CC1)C2	2.6µM*	126%	?	?
CCN(C(=O)Cn1c(=O)n(-c2cc(OC)c(OC)c(OC)c2)c(=O)c2ccccc21)c1cccc(C)c1	-28%	2%	-20%	14%
